This is one part of a sample in which hits are shown more often than they occur.
ARNT TACC3 PPI: disruptors of ARNT/TACC3 protein interaction, primary screen, biochemical, AlphaScreen, single concentration; inhibition, % at 9.99 µM; Transforming acidic coiled-coil-containing protein 3 (Homo sapiens), Q9Y6A5; AlphaScreen His-ARNT PAS-B/GST-TACC3 binding, luminescence; TACC3 fragment carries E629A point mutation; 390,000 tested, 0.66% active;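 active = mean inhibition of replicates at least 50% and at least half of replicates each reaching 50%; inconclusive = half or more replicates reach 50% but mean below 50%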;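 note: 0% = complete ARNT plus TACC3 wells and 100% = ARNT alone without TACC3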
ALR inh: inhibitors of human ALR sulfhydryl oxidase, primary screen, biochemical, H2O2 detection, HRP-luminol luminescence, single point; FAD-linked sulfhydryl oxidase ALR (Homo sapiens), P55789; purified ALR, DTT oxidation; inhibition, % (concentration not given with the values); 290,000 tested, 3.8% active; AID 485317, 2010;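 active = mean replicate inhibition above about 79%, with every replicate also reaching it, limit read from the data; inconclusive = only one of the two criteria met; inactive = mean below limit and not every replicate reaching it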
NRP1-CendR mod: modulators of CendR peptide binding to NRP-1, primary screen, biochemical, fluorescence polarization, uHTS | inhibition, % at 25 µM | FAM-RPARPAR peptide binding to NRP-1 | Neuropilin-1 (Homo sapiens), O14786 | AID 602438, 2012 | 360,000 tested, 0.85% active;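 active = inhibition or corrected inhibition above about 18%, plus a signal ratio from 0.5 to 1.5, limit read from the data, passing the limit was not always enough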
Target sequence (O14786 whole entry, looked up): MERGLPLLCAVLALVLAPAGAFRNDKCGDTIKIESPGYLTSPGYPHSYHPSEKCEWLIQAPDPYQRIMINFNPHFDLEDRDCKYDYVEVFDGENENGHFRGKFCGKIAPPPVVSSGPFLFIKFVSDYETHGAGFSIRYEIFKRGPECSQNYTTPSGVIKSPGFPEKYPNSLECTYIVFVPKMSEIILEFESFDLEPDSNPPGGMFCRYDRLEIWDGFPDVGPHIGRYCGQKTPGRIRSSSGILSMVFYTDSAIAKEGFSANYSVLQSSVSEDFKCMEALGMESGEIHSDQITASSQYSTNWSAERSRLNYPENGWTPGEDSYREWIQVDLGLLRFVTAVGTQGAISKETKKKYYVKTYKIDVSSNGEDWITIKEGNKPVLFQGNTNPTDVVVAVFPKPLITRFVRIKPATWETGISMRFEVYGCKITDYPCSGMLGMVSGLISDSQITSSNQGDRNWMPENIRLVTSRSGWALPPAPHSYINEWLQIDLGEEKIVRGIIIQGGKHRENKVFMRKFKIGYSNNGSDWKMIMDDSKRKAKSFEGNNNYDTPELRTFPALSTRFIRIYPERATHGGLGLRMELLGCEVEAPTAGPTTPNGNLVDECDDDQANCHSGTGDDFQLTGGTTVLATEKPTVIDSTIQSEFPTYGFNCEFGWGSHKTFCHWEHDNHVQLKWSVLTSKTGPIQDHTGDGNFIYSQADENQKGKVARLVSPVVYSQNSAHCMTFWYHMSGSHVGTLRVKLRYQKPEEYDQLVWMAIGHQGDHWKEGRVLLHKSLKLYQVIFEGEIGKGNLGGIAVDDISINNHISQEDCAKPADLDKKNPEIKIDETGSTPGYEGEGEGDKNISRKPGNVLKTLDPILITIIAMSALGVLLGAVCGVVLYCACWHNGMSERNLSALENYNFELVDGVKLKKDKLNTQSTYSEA
PglD inh: C. jejuni PglD acetyltransferase inhibitors, primary screen, biochemical, DTNB colorimetric, single point | UDP-N-acetylbacillosamine N-acetyltransferase PglD (Campylobacter jejuni) | purified PglD enzyme, DTNB colorimetric CoA detection | inhibition, % at 12.5 µM | 360,000 tested, 0.098% active; in the data active = inhibition above about 16%, passing the limit was not always enough; inconclusive = no clear call, values can overlap the other calls
PDI turbidity: inhibitors of human PDI, primary screen, biochemical, turbidity, single point, plate reader; Protein disulfide-isomerase (Homo sapiens), P07237; PDI insulin aggregation turbidity, A650, 90 min; inhibition, % at 10 µM; 350,000 tested, 0.052% active; AID 588391, 2011;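 active = mean inhibition across replicates of 30% or more, whatever share of single replicates reach that level; inconclusive = mean inhibition below 30% while every single replicate reaches 30%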
ERp5 inh: inhibitors of ERp5-driven insulin aggregation, primary screen, biochemical, turbidity, absorbance 650 nm, single point | Protein disulfide-isomerase A6 (Homo sapiens), Q15084 | 90 min | 350,000 tested, 0.05% active | inhibition, % at 9.99 µM;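 active = mean replicate inhibition above about 25%, with every replicate also reaching it, limit read from the data, passing the limit was not always enough; inconclusive = only one of those two criteria met; inactive = neither criterion met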
The depositor's hits bear a star; ? = inconclusive; . = no result shown.

SMILES | ARNT TACC3 PPI | ALR inh | NRP1-CendR mod | PglD inh | PDI turbidity | ERp5 inh
COc1ccc(Nc2nc(N)nc(COc3ccc(OC)cc3)n2)cc1 | -4.2 | 0.3 | 0.0 | 4.6 | 2.9 | .
C[C@H]1CN([C@@H](C)CO)C(=O)c2c(c3ccccc3n2C)-c2ccccc2CO[C@H]1CN(C)Cc1ccc(C(=O)O)cc1 | -9.8 | . | . | 0.1 | . | -3.6
Cc1[nH]c(-c2ccccn2)nc(=S)c1Cl | 41.7 | 49.5 | 4.8 | 3.1 | -2.1 | 3.1
CC(Sc1nnnn1C1CC1)C(=O)N1c2ccccc2NC(=O)C1(C)C (centres undefined) | -15.9 | -4.7 | 25.6* | -0.4 | 10.5 | -2.8
O=C(Nc1ccc2[nH]c(=S)sc2c1)c1ccccc1 | -2.6 | 99.2* | 4.5 | . | -3.3 | .
CCN(Cc1ccccc1)c1ccc(/C=N/N2CCOCC2)cc1 | 11.2 | 98.4* | 21.9 | . | -6.4 | 5.6
Cc1ccc(-c2csc(NC(=O)CSc3nc(C)cs3)n2)cc1 | 0.2 | ? | -2.2 | 3.5 | 6.8 | -4.9
O=C(Nc1cc(S(=O)(=O)N2CCCCC2)ccc1O)c1ccccc1NS(=O)(=O)c1ccc(F)c(F)c1 | 10.5 | 95.8* | 9.5 | 3.2 | -12.1 | -0.2
C=CCN1C(=O)C(CC(=O)O)S/C1=N/N=C/c1ccc(N(CC)CC)cc1 (centres undefined) | 1.2 | 99.1* | -17.7 | -2.0 | -9.8 | 4.7
C[C@H]1CN([C@@H](C)CO)S(=O)(=O)c2ccc(-c3cccc(C(=O)N(C)C)c3)cc2O[C@H]1CN(C)C(=O)Cc1ccccn1 | -7.7 | . | . | -1.9 | . | -1.7
CN(C)C(=O)[C@H]1[C@H](CO)[C@H]2Cn3c(ccc(C4=CCCC4)c3=O)[C@@H]1N2Cc1ccccn1 | . | . | . | . | . | 1.0
COc1ccc(C(=O)COC(=O)C(CCSC)NS(=O)(=O)c2ccc(Cl)cc2)cc1 (centres undefined) | -4.7 | 8.8 | 26.0* | 6.4 | 8.8 | .
Cc1ccc(NC2CCCN(C(=O)c3c(C)noc3C)C2)cc1C (centres undefined) | -3.4 | 95.4* | -7.1 | -5.2 | -1.8 | 1.0
Cc1ccc(-c2nc(-c3ccccn3)sc2CC(=O)O)cc1 | -3.5 | 99.4* | -9.4 | . | 9.5 | -6.6
COC(=O)[C@@H]1C[C@@]2(O)[C@@H](O)[C@@H](O)[C@@H](O)C[C@H]2N1Cc1ccc(C(F)(F)F)cc1 | -5.3 | . | 1.5 | 0.7 | -2.7 | 4.2
COc1cc(C2NC(=S)NC(C)=C2C(=O)OC(C)C)ccc1OC(C)C (centres undefined) | . | 96.0* | 12.0 | 0.2 | 24.5 | .
CCOC(=O)N1CCN(c2cc(NCCC(=O)O)c3c4c(onc24)-c2ccccc2C3=O)CC1 | 57.8* | ? | 42.0 | -4.1 | 0.3 | .
C[C@H](O)C#Cc1cnc2c(c1)C(=O)N([C@H](C)CO)C[C@H](C)[C@@H](CN(C)CC1CCCC1)O2 | 5.7 | . | . | 3.4 | . | 10.5
Cc1ccc2nc(-c3ccc(SCC(=O)N4CCc5ccccc54)nc3)[nH]c2c1 | -2.1 | -5.1 | -5.0 | . | -8.5 | 2.0
CCOC(=O)C1=C(C)NC(C)=C(C(=O)OCC)C1c1cn(-c2ccccc2)nc1-c1ccco1 | 61.8* | . | -8.0 | . | -5.6 | .
CSc1nc(O)c(C(c2ccc(O)cc2)c2c(O)nc(SC)[nH]c2=O)c(=O)[nH]1 | -4.5 | 84.3* | -9.7 | 10.7 | 11.9 | 4.7
Cc1cc(NC(=O)CSc2nc3ccccc3s2)no1 | -12.2 | -9.1 | -2.2 | . | 3.9 | .
CCC(=O)Nc1nnc(-c2ccccn2)o1 | 47.5* | -1.5 | 5.1 | . | -4.2 | -2.0
Cc1oc(-c2ccccc2F)nc1CS(=O)CC(=O)NCc1ccc2c(c1)OCO2 (centres undefined) | -33.5 | 99.0* | -0.8 | 6.3 | . | -2.8
Cc1ccccc1Nc1c(-c2ccccn2)nc2c(C)cccn12 | 26.8 | . | 1.0 | 4.1 | -2.1 | 1.0
SMILES | ARNT TACC3 PPI | ALR inh | NRP1-CendR mod | PglD inh | PDI turbidity | ERp5 inh
O=C(O)C[C@@H]1C[C@H]2c3cc(NC(=O)Cc4ccncc4)ccc3O[C@H]2[C@H](CO)O1 | 8.2 | . | . | -1.0 | . | 0.1
CN(C)c1ccc(NC(=O)CN2CCC(N3CCCCC3)CC2)cc1 | -8.5 | 99.3* | 9.8 | . | 2.3 | .
NS(=O)(=O)c1ccc(NC(=O)CSC2CCCCC2)cc1 | 0.4 | -10.4 | 0.7 | 3.4 | 1.0 | .
NC(=O)c1ccc(-n2c(CCC(=O)O)ccc2-c2cccs2)cc1 | -5.0 | 84.0* | -8.5 | . | 11.5 | 2.6
O=C1[C@@H](c2ccccc2)CC[C@@H]2C=CC[C@H]3CCN1[C@@H]32 | . | . | 9.7 | . | . | 30.8*
COc1ccc(N=C2C(=O)Nc3ccccc32)cc1 | 10.3 | 86.1* | 1.1 | -2.8 | -1.8 | .
COc1cc(O)c(/C=N/NC(=O)c2ccncc2)c(OC)c1[N+](=O)[O-] | 65.1* | -3.4 | 1.0 | . | 5.7 | -18.7
COc1ccc(-c2nc(CS(=O)CC(=O)NC3CCCCC3)c(C)o2)cc1 (centres undefined) | 1.1 | 65.8 | 21.6 | 1.4 | 6.3 | -7.9
COc1ccc(CCC(=O)N(C)CC(=O)Nc2ccc(N3CCOCC3)cc2)cc1 | 0.3 | 93.6* | 12.1 | 3.7 | -4.3 | 2.3
CCN(CC)c1ccc(C=NN2CCCCCC2)cc1 | 1.6 | . | -8.1 | 1.0 | -4.0 | -3.6
Oc1ccc(/C=N/N2CCN(Cc3ccccc3)CC2)cc1 | 1.8 | 81.8* | -2.7 | 1.1 | 10.2 | -2.1
C(=N\Nc1nc2ccccc2s1)/c1cccs1 | 14.2 | 89.0* | -19.4 | 2.0 | -6.3 | .
CCc1cn(S(=O)(=O)c2ccccc2OC)nc1N | -6.4 | -2.7 | -1.6 | 4.7 | 0.3 | 5.8
O=C(N/N=C/c1ccccc1O)c1cc[n+]([O-])cc1 | 63.4* | 7.4 | 10.5 | -0.1 | 2.2 | -2.9
NCCOc1ccccc1-c1ccccc1 | 27.9 | -1.1 | 0.7 | 0.6 | 3.7 | .
CCn1c(C)nnc1SCC(=O)NC1CCCCCC1 | 1.9 | 4.2 | 27.3* | 2.6 | 10.0 | 3.9
CCCCCCCCC[n+]1cccc2c3ccccc3ccc21 | -9.3 | -13.4 | 33.0* | . | 4.4 | .
Cc1nnc2sc(SCc3ccccc3)nn2c1=O | . | 19.8 | . | . | . | .
CN(C)c1ccc(/C=N/NC(=S)NCc2ccco2)cc1 | 12.4 | 97.7* | -3.6 | -5.7 | 3.6 | 2.4
Cc1cccc(C(=O)Nc2onc(C)c2C#N)c1 | 4.6 | 96.4* | 5.1 | 0.9 | -15.2 | .
